Source: the supplement of paper PMC7765376
Structures can show the parent of a compound that is named as a salt. Over roughly 1,500 compounds, “Excess HSA synergy score (sum over dose matrix of excess over highest single agent)” has its median near 43; the lowest 2% begin near -900. The sample holds the lowest values, similar compounds and a random draw of the others, so the mix is not that of the screen.

System: PEO-1
Test: Excess HSA synergy score (sum over dose matrix of excess over highest single agent) (score (summed % response)); higher = less synergy / more antagonism (negative = synergy)
Settings: 72 h, read-out: viability/apoptosis luminescence (CellTiter-Glo or Caspase3-Glo / not stated per table)
[1] = matrix design: 6x6, 5-fold dilutions (primary screen)
[2] = matrix design: 10x10, 9-step dilutions (confirmatory)

SMILES | Excess HSA synergy score [1] | Excess HSA synergy score [2]
COc1cccc2c(NCc3ccccc3)nc(-n3c(N)nc4ccccc43)nc12 + CC[C@H](NC(=O)[C@H](C)NC)C(=O)N1C[C@@H](O)C[C@H]1Cc1c(-c2[nH]c3cc(F)ccc3c2C[C@@H]2C[C@H](O)CN2C(=O)[C@H](CC)NC(=O)[C@H](C)NC)[nH]c2cc(F)ccc12 [Birinapant] | 17 | 
CCC(=O)NCC[C@@H]1CCc2ccc3c(c21)CCO3 [Ramelteon] + CC[C@H](NC(=O)[C@H](C)NC)C(=O)N1C[C@@H](O)C[C@H]1Cc1c(-c2[nH]c3cc(F)ccc3c2C[C@@H]2C[C@H](O)CN2C(=O)[C@H](CC)NC(=O)[C@H](C)NC)[nH]c2cc(F)ccc12 [Birinapant] | 10.8 | 
CCCCCNC(=O)N1CCC(CN(Cc2ccc(Cl)cc2)Cc2ccc([N+](=O)[O-])s2)C1 (stereo not drawn) + CC[C@H](NC(=O)[C@H](C)NC)C(=O)N1C[C@@H](O)C[C@H]1Cc1c(-c2[nH]c3cc(F)ccc3c2C[C@@H]2C[C@H](O)CN2C(=O)[C@H](CC)NC(=O)[C@H](C)NC)[nH]c2cc(F)ccc12 [Birinapant] | -0.0169 | 
N#CC1(c2cccc(C(=O)Nc3cc(Oc4ccc5nc(NC(=O)C6CC6)sc5n4)ccc3F)c2Cl)CC1 [Takeda-6d] + CC[C@H](NC(=O)[C@H](C)NC)C(=O)N1C[C@@H](O)C[C@H]1Cc1c(-c2[nH]c3cc(F)ccc3c2C[C@@H]2C[C@H](O)CN2C(=O)[C@H](CC)NC(=O)[C@H](C)NC)[nH]c2cc(F)ccc12 [Birinapant] | 135 | 
COCC[n+]1c2c(n(Cc3cnccn3)c1C)C(=O)c1ccccc1C2=O [Sepantronium bromide] + CC[C@H](NC(=O)[C@H](C)NC)C(=O)N1C[C@@H](O)C[C@H]1Cc1c(-c2[nH]c3cc(F)ccc3c2C[C@@H]2C[C@H](O)CN2C(=O)[C@H](CC)NC(=O)[C@H](C)NC)[nH]c2cc(F)ccc12 [Birinapant] | 55.3 | 281
Cc1c(CN2CCN(S(C)(=O)=O)CC2)sc2c(N3CCOCC3)nc(-c3cnc(N)nc3)nc12 + CC[C@H](NC(=O)[C@H](C)NC)C(=O)N1C[C@@H](O)C[C@H]1Cc1c(-c2[nH]c3cc(F)ccc3c2C[C@@H]2C[C@H](O)CN2C(=O)[C@H](CC)NC(=O)[C@H](C)NC)[nH]c2cc(F)ccc12 [Birinapant] | 87.6 | 
O=C(Nc1nc2cccc(-c3ccc(CN4CCS(=O)(=O)CC4)cc3)n2n1)C1CC1 [Filgotinib] + CC[C@H](NC(=O)[C@H](C)NC)C(=O)N1C[C@@H](O)C[C@H]1Cc1c(-c2[nH]c3cc(F)ccc3c2C[C@@H]2C[C@H](O)CN2C(=O)[C@H](CC)NC(=O)[C@H](C)NC)[nH]c2cc(F)ccc12 [Birinapant] | 94.7 | 
NS(=O)(=O)OC[C@@H]1C[C@@H](n2ccc3c(N[C@H]4CCc5ccccc54)ncnc32)C[C@@H]1O + CC[C@H](NC(=O)[C@H](C)NC)C(=O)N1C[C@@H](O)C[C@H]1Cc1c(-c2[nH]c3cc(F)ccc3c2C[C@@H]2C[C@H](O)CN2C(=O)[C@H](CC)NC(=O)[C@H](C)NC)[nH]c2cc(F)ccc12 [Birinapant] | -120 | -1280
N[C@@H](CSC(c1ccccc1)(c1ccccc1)c1ccccc1)C(=O)O [S-Trityl-L-cysteine] + CC[C@H](NC(=O)[C@H](C)NC)C(=O)N1C[C@@H](O)C[C@H]1Cc1c(-c2[nH]c3cc(F)ccc3c2C[C@@H]2C[C@H](O)CN2C(=O)[C@H](CC)NC(=O)[C@H](C)NC)[nH]c2cc(F)ccc12 [Birinapant] | -23.2 | 
O=c1ccn(C2OC(CO)C(O)C2F)c(=O)[nH]1 (stereo not drawn) + CC[C@H](NC(=O)[C@H](C)NC)C(=O)N1C[C@@H](O)C[C@H]1Cc1c(-c2[nH]c3cc(F)ccc3c2C[C@@H]2C[C@H](O)CN2C(=O)[C@H](CC)NC(=O)[C@H](C)NC)[nH]c2cc(F)ccc12 [Birinapant] | 232 | 
C[C@H](NC(=O)C(=O)Nc1ccccc1C(C)(C)C)C(=O)N[C@@H](CC(=O)O)C(=O)COc1c(F)c(F)cc(F)c1F [Emricasan] + CC[C@H](NC(=O)[C@H](C)NC)C(=O)N1C[C@@H](O)C[C@H]1Cc1c(-c2[nH]c3cc(F)ccc3c2C[C@@H]2C[C@H](O)CN2C(=O)[C@H](CC)NC(=O)[C@H](C)NC)[nH]c2cc(F)ccc12 [Birinapant] |  | -606
O=C(Nc1ccccc1Br)N[C@@H]1CCN(c2ccc(C(F)(F)F)cn2)C1 + CC[C@H](NC(=O)[C@H](C)NC)C(=O)N1C[C@@H](O)C[C@H]1Cc1c(-c2[nH]c3cc(F)ccc3c2C[C@@H]2C[C@H](O)CN2C(=O)[C@H](CC)NC(=O)[C@H](C)NC)[nH]c2cc(F)ccc12 [Birinapant] | -16.5 | 
C/C=C1\NC(=O)[C@H]2CSSCC/C=C/[C@H](CC(=O)N[C@H](C(C)C)C(=O)N2)OC(=O)[C@H](C(C)C)NC1=O [Romidepsin] + CC[C@H](NC(=O)[C@H](C)NC)C(=O)N1C[C@@H](O)C[C@H]1Cc1c(-c2[nH]c3cc(F)ccc3c2C[C@@H]2C[C@H](O)CN2C(=O)[C@H](CC)NC(=O)[C@H](C)NC)[nH]c2cc(F)ccc12 [Birinapant] | -212 | -1300
COc1ccc2c(OCc3nnc4ccc(-c5ccccc5)nn34)ccnc2c1 + CC[C@H](NC(=O)[C@H](C)NC)C(=O)N1C[C@@H](O)C[C@H]1Cc1c(-c2[nH]c3cc(F)ccc3c2C[C@@H]2C[C@H](O)CN2C(=O)[C@H](CC)NC(=O)[C@H](C)NC)[nH]c2cc(F)ccc12 [Birinapant] | -55.6 | 
Clc1ccc(-c2nc3sccn3c2/C=N/OCc2ccc(Cl)c(Cl)c2)cc1 + CC[C@H](NC(=O)[C@H](C)NC)C(=O)N1C[C@@H](O)C[C@H]1Cc1c(-c2[nH]c3cc(F)ccc3c2C[C@@H]2C[C@H](O)CN2C(=O)[C@H](CC)NC(=O)[C@H](C)NC)[nH]c2cc(F)ccc12 [Birinapant] | 56.2 | 
NC(=O)c1c(OCc2c(F)cc(Br)cc2F)nsc1NC(=O)NCCCCN1CCCC1 + CC[C@H](NC(=O)[C@H](C)NC)C(=O)N1C[C@@H](O)C[C@H]1Cc1c(-c2[nH]c3cc(F)ccc3c2C[C@@H]2C[C@H](O)CN2C(=O)[C@H](CC)NC(=O)[C@H](C)NC)[nH]c2cc(F)ccc12 [Birinapant] | 11 | 
COc1cc(C(C)=O)ccc1OCCCN1CCC(c2noc3cc(F)ccc23)CC1 [Iloperidone] + CC[C@H](NC(=O)[C@H](C)NC)C(=O)N1C[C@@H](O)C[C@H]1Cc1c(-c2[nH]c3cc(F)ccc3c2C[C@@H]2C[C@H](O)CN2C(=O)[C@H](CC)NC(=O)[C@H](C)NC)[nH]c2cc(F)ccc12 [Birinapant] | 75 | 
CN1CCCN=C1/C=C/c1cccs1 [Pyrantel pamoate] + CC[C@H](NC(=O)[C@H](C)NC)C(=O)N1C[C@@H](O)C[C@H]1Cc1c(-c2[nH]c3cc(F)ccc3c2C[C@@H]2C[C@H](O)CN2C(=O)[C@H](CC)NC(=O)[C@H](C)NC)[nH]c2cc(F)ccc12 [Birinapant] | 18.2 | 
Cc1cc(Nc2cc(CN3CCOCC3)c3nc(C)c(Cc4ccc(Cl)cc4F)n3n2)n[nH]1 [Gandotinib] + CC[C@H](NC(=O)[C@H](C)NC)C(=O)N1C[C@@H](O)C[C@H]1Cc1c(-c2[nH]c3cc(F)ccc3c2C[C@@H]2C[C@H](O)CN2C(=O)[C@H](CC)NC(=O)[C@H](C)NC)[nH]c2cc(F)ccc12 [Birinapant] | 66.5 | 
O[C@@H](CNC[C@H](O)[C@H]1CCc2cc(F)ccc2O1)[C@@H]1CCc2cc(F)ccc2O1 (racemic) [rac Nebivolol hydrochloride] + CC[C@H](NC(=O)[C@H](C)NC)C(=O)N1C[C@@H](O)C[C@H]1Cc1c(-c2[nH]c3cc(F)ccc3c2C[C@@H]2C[C@H](O)CN2C(=O)[C@H](CC)NC(=O)[C@H](C)NC)[nH]c2cc(F)ccc12 [Birinapant] | 50.2 | 
COc1ccc(-c2c(-c3ccc(O)cc3O)n[nH]c2C)cc1 + CC[C@H](NC(=O)[C@H](C)NC)C(=O)N1C[C@@H](O)C[C@H]1Cc1c(-c2[nH]c3cc(F)ccc3c2C[C@@H]2C[C@H](O)CN2C(=O)[C@H](CC)NC(=O)[C@H](C)NC)[nH]c2cc(F)ccc12 [Birinapant] | 59.5 | 
CC(C)(O)CC[C@@H](O)[C@](C)(O)[C@H]1CC[C@@]2(O)C3=CC(=O)[C@@H]4C[C@@H](O)[C@@H](O)C[C@]4(C)[C@H]3CC[C@]12C [20-hydroxyecdysone] + CC[C@H](NC(=O)[C@H](C)NC)C(=O)N1C[C@@H](O)C[C@H]1Cc1c(-c2[nH]c3cc(F)ccc3c2C[C@@H]2C[C@H](O)CN2C(=O)[C@H](CC)NC(=O)[C@H](C)NC)[nH]c2cc(F)ccc12 [Birinapant] | 229 | 
CN1C(=O)C(Cc2c[nH]c3ccccc23)NC1=S (stereo not drawn) [Necrostatin-1] + CC[C@H](NC(=O)[C@H](C)NC)C(=O)N1C[C@@H](O)C[C@H]1Cc1c(-c2[nH]c3cc(F)ccc3c2C[C@@H]2C[C@H](O)CN2C(=O)[C@H](CC)NC(=O)[C@H](C)NC)[nH]c2cc(F)ccc12 [Birinapant] | 340 | 
COc1cccc2nc(-c3cccs3)nc(NN3C(=O)C=C(C)C3=O)c12 + CC[C@H](NC(=O)[C@H](C)NC)C(=O)N1C[C@@H](O)C[C@H]1Cc1c(-c2[nH]c3cc(F)ccc3c2C[C@@H]2C[C@H](O)CN2C(=O)[C@H](CC)NC(=O)[C@H](C)NC)[nH]c2cc(F)ccc12 [Birinapant] | -105 | -1130
